In one test the target is Large ribosomal subunit protein eL14A (UniProt P36105). Description: cross-link between two proteins; cross-linking mass spectrometry.
Sequence of Large ribosomal subunit protein eL14A (P36105 whole entry): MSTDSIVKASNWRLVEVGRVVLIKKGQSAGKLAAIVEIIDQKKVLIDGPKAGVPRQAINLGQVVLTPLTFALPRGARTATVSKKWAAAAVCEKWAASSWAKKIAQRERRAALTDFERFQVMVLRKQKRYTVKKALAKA
Sequence of Large ribosomal subunit protein uL13A, P26784 (P26784 whole entry): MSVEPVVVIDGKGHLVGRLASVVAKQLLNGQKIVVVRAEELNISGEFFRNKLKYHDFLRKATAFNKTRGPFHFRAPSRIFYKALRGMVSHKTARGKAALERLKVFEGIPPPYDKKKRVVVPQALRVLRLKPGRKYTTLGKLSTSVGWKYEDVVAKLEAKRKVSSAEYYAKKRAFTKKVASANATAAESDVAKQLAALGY
Sequence of Large ribosomal subunit protein uL13B, P26785 (P26785 whole entry): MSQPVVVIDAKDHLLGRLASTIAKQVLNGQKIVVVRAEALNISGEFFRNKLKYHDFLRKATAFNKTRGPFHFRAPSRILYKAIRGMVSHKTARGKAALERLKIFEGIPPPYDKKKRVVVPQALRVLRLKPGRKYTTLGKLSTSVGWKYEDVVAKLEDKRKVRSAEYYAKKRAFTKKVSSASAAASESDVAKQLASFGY
Sequence of Large ribosomal subunit protein eL32, P38061 (P38061 whole entry): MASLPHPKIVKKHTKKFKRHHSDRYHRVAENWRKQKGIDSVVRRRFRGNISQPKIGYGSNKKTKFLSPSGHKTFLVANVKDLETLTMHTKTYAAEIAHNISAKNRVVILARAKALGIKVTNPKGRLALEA
For “Large ribosomal subunit protein uL30A, P05737”, the “listed as a hit” value is “yes”.

Consider “Large ribosomal subunit protein uL13A, P26784”, for which the “listed as a hit” value is recorded as “yes”.

Consider “Large ribosomal subunit protein uL13B, P26785”, for which the “listed as a hit” value was “yes”.

For another test, the target named is Ribosome biogenesis protein ALB1 (UniProt P47019). The description is as above.
Sequence of Ribosome biogenesis protein ALB1 (P47019 whole entry): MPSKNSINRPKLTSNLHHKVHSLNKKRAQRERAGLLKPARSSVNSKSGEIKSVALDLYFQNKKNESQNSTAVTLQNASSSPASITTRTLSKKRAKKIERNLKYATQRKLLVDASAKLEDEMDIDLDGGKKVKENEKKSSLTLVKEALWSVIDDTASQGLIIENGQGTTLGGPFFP
Take “Large ribosomal subunit protein eL32, P38061”: the “listed as a hit” value was “yes”.

“Large ribosomal subunit protein uL24A, P05743”: the “listed as a hit” value is “yes”.

For the substance “Large ribosomal subunit protein eL6B, P05739”, the “listed as a hit” value is listed as “yes”.

Source of the values: article PMC6579518.
